Measured values published in ChEMBL document CHEMBL2218924, “A broad activity screen in support of a chemogenomic map for kinase signalling research and drug discovery” (Biochem J, 2013).

How the values were obtained:
[1] = biological target: SRSF protein kinase 2 (Homo sapiens) (UniProt P78362); details: at 1 µM
[2] = biological target: SRSF protein kinase 2 (Homo sapiens) (UniProt P78362); details: at 10 µM
[3] = biological target: Serine/threonine-protein kinase 33 (Homo sapiens) (UniProt Q9BYT3); details: at 1 µM
[4] = biological target: Serine/threonine-protein kinase 33 (Homo sapiens) (UniProt Q9BYT3); details: at 10 µM
[5] = biological target: Serine/threonine-protein kinase PLK2 (Homo sapiens) (UniProt Q9NYY3); details: at 1 µM
[6] = biological target: Serine/threonine-protein kinase PLK2 (Homo sapiens) (UniProt Q9NYY3); details: at 10 µM
[7] = biological target: T1, Mitogen-activated protein kinase kinase kinase 7 (Homo sapiens) (UniProt O43318); details: at 1 µM
T1 sequence (whole entry): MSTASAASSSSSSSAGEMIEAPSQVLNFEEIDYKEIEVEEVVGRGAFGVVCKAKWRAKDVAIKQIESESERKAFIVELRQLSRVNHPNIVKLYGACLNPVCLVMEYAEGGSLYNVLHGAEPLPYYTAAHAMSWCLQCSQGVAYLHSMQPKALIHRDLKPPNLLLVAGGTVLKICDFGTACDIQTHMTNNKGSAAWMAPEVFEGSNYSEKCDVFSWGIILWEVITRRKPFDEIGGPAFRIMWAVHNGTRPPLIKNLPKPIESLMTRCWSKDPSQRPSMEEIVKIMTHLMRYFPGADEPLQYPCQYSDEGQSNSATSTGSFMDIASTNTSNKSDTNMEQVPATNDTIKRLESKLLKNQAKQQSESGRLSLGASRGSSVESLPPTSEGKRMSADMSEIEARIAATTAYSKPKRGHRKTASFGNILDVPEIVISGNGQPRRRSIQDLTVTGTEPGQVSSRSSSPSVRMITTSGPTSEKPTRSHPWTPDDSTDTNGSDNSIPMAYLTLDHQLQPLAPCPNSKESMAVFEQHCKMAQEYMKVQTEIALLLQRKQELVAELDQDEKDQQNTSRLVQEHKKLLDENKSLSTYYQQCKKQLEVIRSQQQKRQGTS

[8] = biological target: T1, Mitogen-activated protein kinase kinase kinase 7 (Homo sapiens); details: at 10 µM
[9] = biological target: T2, Serine/threonine-protein kinase TAO1 (Homo sapiens) (UniProt Q7L7X3); details: at 10 µM
T2 sequence (whole entry): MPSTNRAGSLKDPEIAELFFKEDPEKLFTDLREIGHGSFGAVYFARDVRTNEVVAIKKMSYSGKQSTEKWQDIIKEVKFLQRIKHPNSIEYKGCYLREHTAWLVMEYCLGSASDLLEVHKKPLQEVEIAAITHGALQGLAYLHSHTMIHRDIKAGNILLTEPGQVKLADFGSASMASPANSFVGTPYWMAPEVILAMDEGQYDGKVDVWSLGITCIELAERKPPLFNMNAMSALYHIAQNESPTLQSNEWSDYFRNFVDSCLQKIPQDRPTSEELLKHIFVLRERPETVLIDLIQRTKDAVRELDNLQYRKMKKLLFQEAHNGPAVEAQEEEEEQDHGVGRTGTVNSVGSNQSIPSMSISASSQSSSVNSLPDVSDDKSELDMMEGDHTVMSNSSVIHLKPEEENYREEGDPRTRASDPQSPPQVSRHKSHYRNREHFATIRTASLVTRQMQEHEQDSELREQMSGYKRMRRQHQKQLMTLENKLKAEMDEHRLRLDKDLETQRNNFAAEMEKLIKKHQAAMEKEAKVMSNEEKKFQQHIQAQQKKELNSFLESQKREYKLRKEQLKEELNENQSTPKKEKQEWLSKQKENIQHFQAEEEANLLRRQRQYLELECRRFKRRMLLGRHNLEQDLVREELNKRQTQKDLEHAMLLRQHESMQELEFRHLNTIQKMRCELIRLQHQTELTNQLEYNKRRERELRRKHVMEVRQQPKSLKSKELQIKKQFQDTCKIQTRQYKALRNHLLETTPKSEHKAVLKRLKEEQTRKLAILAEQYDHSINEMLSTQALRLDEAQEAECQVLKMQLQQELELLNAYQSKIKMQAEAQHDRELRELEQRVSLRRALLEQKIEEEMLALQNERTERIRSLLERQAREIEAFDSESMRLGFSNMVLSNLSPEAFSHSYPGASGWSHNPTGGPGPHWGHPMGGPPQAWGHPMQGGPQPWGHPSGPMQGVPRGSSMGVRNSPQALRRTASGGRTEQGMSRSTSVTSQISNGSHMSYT

[10] = biological target: T3, Serine/threonine-protein kinase TAO2 (Homo sapiens) (UniProt Q9UL54); details: at 10 µM
T3 sequence (whole entry): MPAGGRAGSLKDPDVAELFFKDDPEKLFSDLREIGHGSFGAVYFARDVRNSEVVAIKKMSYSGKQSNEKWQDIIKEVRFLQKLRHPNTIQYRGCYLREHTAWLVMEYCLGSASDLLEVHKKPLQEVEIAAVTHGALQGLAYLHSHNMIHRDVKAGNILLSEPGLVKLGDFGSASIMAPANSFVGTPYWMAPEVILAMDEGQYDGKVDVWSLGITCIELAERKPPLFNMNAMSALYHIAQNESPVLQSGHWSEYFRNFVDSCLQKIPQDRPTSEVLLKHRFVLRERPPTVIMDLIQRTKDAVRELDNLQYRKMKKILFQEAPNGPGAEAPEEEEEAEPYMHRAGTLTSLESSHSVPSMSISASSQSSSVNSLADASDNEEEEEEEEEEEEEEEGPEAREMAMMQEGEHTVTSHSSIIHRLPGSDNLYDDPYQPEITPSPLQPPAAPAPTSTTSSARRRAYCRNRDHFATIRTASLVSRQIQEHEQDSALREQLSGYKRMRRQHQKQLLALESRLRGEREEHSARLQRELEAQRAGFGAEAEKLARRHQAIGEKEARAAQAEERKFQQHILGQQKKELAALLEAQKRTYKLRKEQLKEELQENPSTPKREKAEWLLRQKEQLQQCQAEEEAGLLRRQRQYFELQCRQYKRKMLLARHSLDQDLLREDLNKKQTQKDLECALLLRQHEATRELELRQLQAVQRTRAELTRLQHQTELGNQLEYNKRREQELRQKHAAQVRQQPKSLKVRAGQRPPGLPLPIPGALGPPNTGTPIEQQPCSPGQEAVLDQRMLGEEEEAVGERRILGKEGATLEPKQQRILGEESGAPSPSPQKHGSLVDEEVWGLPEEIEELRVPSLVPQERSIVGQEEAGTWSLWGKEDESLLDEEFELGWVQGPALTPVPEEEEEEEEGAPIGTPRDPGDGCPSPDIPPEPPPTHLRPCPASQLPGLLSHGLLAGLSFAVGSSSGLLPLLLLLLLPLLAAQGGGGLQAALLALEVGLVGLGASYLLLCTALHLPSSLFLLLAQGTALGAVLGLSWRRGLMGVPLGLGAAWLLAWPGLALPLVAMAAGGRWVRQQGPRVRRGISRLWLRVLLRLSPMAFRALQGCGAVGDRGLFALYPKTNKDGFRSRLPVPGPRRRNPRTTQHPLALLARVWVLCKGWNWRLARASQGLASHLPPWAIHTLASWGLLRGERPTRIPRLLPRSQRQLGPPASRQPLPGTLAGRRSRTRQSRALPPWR

[11] = biological target: T4, Serine/threonine-protein kinase TAO3 (Homo sapiens) (UniProt Q9H2K8); details: at 1 µM
T4 sequence (whole entry): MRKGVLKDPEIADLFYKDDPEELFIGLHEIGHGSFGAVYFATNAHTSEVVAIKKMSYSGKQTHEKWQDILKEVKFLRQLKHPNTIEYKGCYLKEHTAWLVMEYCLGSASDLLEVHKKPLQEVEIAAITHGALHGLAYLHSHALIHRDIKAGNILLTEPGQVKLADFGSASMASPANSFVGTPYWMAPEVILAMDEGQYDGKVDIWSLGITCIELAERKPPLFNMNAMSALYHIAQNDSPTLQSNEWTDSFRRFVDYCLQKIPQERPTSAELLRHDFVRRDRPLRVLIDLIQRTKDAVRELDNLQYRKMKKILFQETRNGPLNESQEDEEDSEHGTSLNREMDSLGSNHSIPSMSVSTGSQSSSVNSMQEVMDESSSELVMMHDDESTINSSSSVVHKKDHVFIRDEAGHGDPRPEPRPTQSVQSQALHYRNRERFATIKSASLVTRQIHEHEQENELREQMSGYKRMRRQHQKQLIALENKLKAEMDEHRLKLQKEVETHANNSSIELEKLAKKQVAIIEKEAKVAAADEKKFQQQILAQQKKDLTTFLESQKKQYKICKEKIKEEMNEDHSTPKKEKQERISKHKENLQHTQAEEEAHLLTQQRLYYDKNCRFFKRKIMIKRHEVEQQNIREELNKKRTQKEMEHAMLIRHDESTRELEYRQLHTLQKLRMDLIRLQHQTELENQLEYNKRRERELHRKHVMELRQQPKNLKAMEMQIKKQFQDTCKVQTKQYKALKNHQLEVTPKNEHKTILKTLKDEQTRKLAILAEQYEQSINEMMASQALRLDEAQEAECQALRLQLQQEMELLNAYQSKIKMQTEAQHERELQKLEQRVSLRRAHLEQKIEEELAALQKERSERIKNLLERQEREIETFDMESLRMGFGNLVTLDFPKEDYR

[12] = biological target: T4, Serine/threonine-protein kinase TAO3 (Homo sapiens); details: at 10 µM
[13] = biological target: T5, Serine/threonine-protein kinase TBK1 (Homo sapiens) (UniProt Q9UHD2); details: at 1 µM
T5 sequence (whole entry): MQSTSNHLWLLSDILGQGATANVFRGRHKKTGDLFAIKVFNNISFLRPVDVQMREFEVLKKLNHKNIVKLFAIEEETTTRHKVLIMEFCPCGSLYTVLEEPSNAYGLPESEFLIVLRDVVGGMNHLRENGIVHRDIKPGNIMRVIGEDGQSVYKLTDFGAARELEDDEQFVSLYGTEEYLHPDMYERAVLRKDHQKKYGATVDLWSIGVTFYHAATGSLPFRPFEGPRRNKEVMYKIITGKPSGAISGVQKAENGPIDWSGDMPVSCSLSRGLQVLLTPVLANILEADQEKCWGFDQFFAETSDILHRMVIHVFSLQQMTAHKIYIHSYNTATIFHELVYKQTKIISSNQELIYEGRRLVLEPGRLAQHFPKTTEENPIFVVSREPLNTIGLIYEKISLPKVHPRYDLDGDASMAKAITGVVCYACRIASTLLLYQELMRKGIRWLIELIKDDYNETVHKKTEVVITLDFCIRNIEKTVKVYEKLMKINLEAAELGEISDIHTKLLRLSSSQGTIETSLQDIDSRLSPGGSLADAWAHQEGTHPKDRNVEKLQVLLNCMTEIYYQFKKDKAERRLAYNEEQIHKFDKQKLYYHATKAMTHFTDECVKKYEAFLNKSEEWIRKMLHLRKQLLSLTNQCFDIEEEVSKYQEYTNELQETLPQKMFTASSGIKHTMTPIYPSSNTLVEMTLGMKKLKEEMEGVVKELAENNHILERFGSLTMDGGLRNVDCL

[14] = biological target: Serine/threonine-protein kinase SIK1 (Homo sapiens) (UniProt P57059); details: at 10 µM
[15] = biological target: Tyrosine-protein kinase SYK (Homo sapiens) (UniProt P43405); details: at 1 µM
[16] = biological target: Tyrosine-protein kinase SYK (Homo sapiens) (UniProt P43405); details: at 10 µM
[17] = biological target: T2, Serine/threonine-protein kinase TAO1 (Homo sapiens); details: at 1 µM
[18] = biological target: SRSF protein kinase 1 (Homo sapiens) (UniProt Q96SB4); details: at 1 µM
[19] = biological target: T3, Serine/threonine-protein kinase TAO2 (Homo sapiens); details: at 1 µM

Chain of Serine/threonine-protein kinase 33 (Homo sapiens) (Q9BYT3 whole entry, looked up): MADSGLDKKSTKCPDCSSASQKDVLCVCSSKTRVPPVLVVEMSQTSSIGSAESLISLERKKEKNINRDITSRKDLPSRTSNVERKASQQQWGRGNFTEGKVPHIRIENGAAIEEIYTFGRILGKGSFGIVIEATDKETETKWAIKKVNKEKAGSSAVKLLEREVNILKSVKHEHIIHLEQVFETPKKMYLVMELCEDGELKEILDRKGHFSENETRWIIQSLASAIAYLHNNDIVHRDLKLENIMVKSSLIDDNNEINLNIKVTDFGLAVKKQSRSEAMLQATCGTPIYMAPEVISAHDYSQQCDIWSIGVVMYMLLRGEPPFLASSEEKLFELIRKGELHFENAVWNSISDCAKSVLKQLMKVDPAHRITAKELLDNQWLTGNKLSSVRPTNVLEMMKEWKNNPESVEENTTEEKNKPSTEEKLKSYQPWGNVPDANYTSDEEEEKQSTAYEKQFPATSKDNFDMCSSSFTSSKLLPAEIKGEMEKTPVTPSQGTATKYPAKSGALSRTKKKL
Chain of SRSF protein kinase 2 (Homo sapiens) (P78362 whole entry, looked up): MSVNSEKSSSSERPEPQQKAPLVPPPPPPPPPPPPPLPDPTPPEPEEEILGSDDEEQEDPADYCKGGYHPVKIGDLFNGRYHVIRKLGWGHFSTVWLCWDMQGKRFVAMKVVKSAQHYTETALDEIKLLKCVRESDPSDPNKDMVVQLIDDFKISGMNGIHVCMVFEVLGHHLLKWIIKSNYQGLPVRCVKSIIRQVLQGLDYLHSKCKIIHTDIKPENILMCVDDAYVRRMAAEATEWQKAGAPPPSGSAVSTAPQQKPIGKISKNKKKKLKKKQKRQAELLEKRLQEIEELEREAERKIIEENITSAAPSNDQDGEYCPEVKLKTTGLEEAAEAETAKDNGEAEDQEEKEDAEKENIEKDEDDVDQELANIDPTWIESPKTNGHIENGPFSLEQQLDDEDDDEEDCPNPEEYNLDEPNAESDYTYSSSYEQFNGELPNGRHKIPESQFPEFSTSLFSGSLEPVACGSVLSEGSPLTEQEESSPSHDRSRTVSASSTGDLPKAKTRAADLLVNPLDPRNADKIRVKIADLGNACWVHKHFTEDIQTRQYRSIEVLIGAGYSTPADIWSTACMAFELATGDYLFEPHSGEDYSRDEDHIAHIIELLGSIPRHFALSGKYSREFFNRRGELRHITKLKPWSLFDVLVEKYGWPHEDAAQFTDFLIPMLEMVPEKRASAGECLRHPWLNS
Chain of Serine/threonine-protein kinase SIK1 (Homo sapiens) (P57059 whole entry): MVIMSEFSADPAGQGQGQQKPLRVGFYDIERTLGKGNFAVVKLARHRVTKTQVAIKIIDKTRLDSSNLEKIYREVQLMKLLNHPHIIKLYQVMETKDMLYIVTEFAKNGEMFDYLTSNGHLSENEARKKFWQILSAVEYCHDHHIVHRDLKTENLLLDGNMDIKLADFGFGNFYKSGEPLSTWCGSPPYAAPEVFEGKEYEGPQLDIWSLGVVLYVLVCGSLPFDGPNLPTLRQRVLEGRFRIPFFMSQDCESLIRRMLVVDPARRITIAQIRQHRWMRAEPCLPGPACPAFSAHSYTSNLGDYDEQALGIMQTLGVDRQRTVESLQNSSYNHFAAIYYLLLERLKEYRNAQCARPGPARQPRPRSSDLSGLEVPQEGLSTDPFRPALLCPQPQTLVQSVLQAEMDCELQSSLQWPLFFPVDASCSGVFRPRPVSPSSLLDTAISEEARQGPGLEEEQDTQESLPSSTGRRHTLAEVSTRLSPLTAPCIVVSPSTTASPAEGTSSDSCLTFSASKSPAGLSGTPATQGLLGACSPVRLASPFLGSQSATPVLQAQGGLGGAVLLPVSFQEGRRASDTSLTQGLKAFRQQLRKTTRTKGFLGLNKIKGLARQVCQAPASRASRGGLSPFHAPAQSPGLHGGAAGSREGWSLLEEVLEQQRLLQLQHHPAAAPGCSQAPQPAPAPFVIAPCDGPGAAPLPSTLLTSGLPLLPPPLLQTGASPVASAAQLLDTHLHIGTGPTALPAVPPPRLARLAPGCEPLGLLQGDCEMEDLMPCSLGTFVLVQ
Chain of Serine/threonine-protein kinase PLK2 (Homo sapiens) (Q9NYY3 whole entry, looked up): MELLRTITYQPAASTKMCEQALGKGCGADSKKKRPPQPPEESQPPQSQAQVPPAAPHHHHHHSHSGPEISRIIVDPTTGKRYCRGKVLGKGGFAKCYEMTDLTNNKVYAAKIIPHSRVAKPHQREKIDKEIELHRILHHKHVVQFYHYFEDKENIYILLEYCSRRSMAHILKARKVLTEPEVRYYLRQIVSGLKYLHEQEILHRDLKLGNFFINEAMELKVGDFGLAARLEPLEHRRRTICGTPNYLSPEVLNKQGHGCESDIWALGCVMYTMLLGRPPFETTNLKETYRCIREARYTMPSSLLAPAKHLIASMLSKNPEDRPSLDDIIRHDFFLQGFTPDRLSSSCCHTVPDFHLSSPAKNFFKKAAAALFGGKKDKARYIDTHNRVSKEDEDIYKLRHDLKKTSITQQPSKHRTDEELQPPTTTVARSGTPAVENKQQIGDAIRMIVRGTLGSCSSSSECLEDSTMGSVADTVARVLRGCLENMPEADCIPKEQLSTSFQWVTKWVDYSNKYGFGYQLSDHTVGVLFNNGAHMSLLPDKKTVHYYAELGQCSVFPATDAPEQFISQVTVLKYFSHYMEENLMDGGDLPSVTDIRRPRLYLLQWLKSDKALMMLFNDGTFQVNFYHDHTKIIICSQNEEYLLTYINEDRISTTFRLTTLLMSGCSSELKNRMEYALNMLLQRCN
Chain of SRSF protein kinase 1 (Homo sapiens) (Q96SB4 whole entry): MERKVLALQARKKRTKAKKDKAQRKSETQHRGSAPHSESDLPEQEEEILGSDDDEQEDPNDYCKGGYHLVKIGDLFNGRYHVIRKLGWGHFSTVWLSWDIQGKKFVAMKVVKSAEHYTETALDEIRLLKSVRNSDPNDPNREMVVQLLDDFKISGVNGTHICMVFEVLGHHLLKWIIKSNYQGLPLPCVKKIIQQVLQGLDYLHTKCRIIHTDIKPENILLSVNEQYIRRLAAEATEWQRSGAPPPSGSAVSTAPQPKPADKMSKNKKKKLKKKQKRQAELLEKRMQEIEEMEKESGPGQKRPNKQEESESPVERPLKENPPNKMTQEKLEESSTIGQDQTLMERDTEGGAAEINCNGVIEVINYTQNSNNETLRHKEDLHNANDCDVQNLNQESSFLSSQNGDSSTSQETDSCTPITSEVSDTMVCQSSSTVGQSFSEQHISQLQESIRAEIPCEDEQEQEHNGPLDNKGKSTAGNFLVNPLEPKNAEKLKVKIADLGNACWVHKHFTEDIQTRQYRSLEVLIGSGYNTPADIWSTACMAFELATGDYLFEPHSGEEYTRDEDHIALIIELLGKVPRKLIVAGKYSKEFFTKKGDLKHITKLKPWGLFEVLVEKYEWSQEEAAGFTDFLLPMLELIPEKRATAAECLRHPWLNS

In the case of `O=C1Nc2ccccc2/C1=C\c1c(Cl)[nH]c2ccccc12`, the residual activity [1] is reported as 100%, the residual activity [2] is reported as 83% and the residual activity [3] is reported as 99%. The residual activity [4] was 85%, the residual activity [5] was 99% and the residual activity [6] was 80%. For the same compound, the residual activity [7] was 99%, the residual activity [8] was 77% and the residual activity [9] was 63%. The residual activity [10] was 44%, the residual activity [11] was 85% and the residual activity [12] was 40%. For the same compound, the residual activity [13] was 72%.

`O=S(=O)(NCCNC/C=C/c1ccc(Br)cc1)c1cccc2cnccc12` showed a residual activity [14] of 57%, a residual activity [9] of 59% and a residual activity [12] of 61%.

`COc1ccc(-c2cnc3c(-c4ccsc4)cnn3c2)cc1` gave a residual activity [14] of 2%, a residual activity [3] of 95% and a residual activity [4] of 96%. It also gave a residual activity [15] of 127%, a residual activity [16] of 95% and a residual activity [7] of 99%. It also gave a residual activity [8] of 97%, a residual activity [17] of 97% and a residual activity [9] of 97%. The residual activity [13] was 97%.

With `COc1cc2nccc(Oc3ccc(NC(=O)Nc4cc(C)on4)c(Cl)c3)c2cc1OC` the residual activity [18] was 98%, the residual activity [1] was 99% and the residual activity [3] was 81%. The residual activity [4] was 73%, the residual activity [5] was 105% and the residual activity [6] was 98%. For the same compound, the residual activity [9] was 52%, the residual activity [19] was 73% and the residual activity [10] was 43%. The residual activity [11] was 82%, the residual activity [12] was 57% and the residual activity [13] was 82%.

`O=C1NC(=O)C(c2cn(CCCO)c3ncccc23)=C1c1cnccn1` was tested, and the residual activity [14] was 84%, the residual activity [15] was 93% and the residual activity [16] was 96%. It also gave a residual activity [7] of 94%, a residual activity [8] of 81% and a residual activity [17] of 86%. The residual activity [9] was 69%, the residual activity [11] was 83% and the residual activity [12] was 77%. It also gave a residual activity [13] of 92%.
